Compound activity: PubChem, Broad Institute
Tgondii IFNg: T. gondii growth inhibition under IFN-gamma | Toxoplasma gondii growth in IFN-gamma-treated host cells; hits give low values | activity change, negative = inhibition, % (concentration not given with the values) | actives 3.8% (n = 69,000) | AID 1259416; in the data active = activity change below about -70%, passing the limit was not always enough;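 note: host cells are HeLa cells infected with Toxoplasma gondii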
Numbers stand for hits. The full list was thinned out, with hits kept by preference.

Results for C[C@]12CC[C@@H]3c4ccc(O)cc4CC[C@H]3[C@@H]1CC[C@@H]2O ?
Tgondii IFNg: -84

What do the screens show for `CO[C@H]1CC[C@H]2CCOc3c(C#N)cccc3C(=O)N(C)C[C@H](c3ccccc3)CC(=O)N(C)C[C@@H]1O2`?
Tgondii IFNg: inactive

How did O=C(CSc1cn[nH]n1)NCCc1ccccc1 do in these assays?
Tgondii IFNg: inactive

Results for Cc1oc(C2CCN(S(=O)(=O)c3ccccc3F)CC2)nc1C(=O)N1CCCC1 ?
Tgondii IFNg: inactive

How did CCOC(=O)C1(Cc2cc(-c3ccccc3C)no2)CCN(Cc2ccccn2)CC1 do in these assays?
Tgondii IFNg: -77

What do the screens show for `Cc1ccc(S(=O)(=O)N2CCC3(CC2)Nc2cc(C)ccc2-n2cccc23)cc1`?
Tgondii IFNg: inactive

How did CSc1cccc(NC(=O)NCC(c2cccnc2)c2c[nH]c3ccccc23)c1 (stereo not drawn) do in these assays?
Tgondii IFNg: inactive

What do the screens show for `Cc1ccc(NC(=O)N2CCC(c3nc(C(=O)N4CCCC4)c(C)o3)CC2)cc1`?
Tgondii IFNg: inactive

Results for C[C@H]1CCCCO[C@H](CN(C)S(=O)(=O)c2ccccc2)[C@@H](C)CN([C@@H](C)CO)C(=O)c2cc(NC(=O)Nc3ccc4c(c3)OCO4)ccc2O1 ?
Tgondii IFNg: -90.9

Results for N#Cc1ccc(NCCNCC(=O)N2CCC[C@H]2C#N)nc1 ?
Tgondii IFNg: inactive

How did CS(=O)(=O)N(CC(=O)N1CCCC(c2cc3ccccc3cn2)C1)c1ccccc1F (stereo not drawn) do in these assays?
Tgondii IFNg: inactive

Results for O=S(=O)(c1ccc(F)cc1F)N1CCc2nc(-c3ccccc3)sc2C1 ?
Tgondii IFNg: inactive

Results for CC(C)C[C@H](NC(=O)CNC(=O)c1cc(Cl)ccc1Cl)B(O)O ?
Tgondii IFNg: -79.3

How did O=C(Nc1ccc2c(c1)OCCO2)c1ccc2nsnc2c1 do in these assays?
Tgondii IFNg: inactive

Results for CCN1c2cc(C)ccc2-n2cccc2C12CCN(C(=O)Nc1ccc(F)c(Cl)c1)CC2 ?
Tgondii IFNg: inactive

What do the screens show for `Cc1c(Cc2c(Cl)cccc2Cl)c(=O)oc2cc(O)ccc12`?
Tgondii IFNg: -71

How did COC(=O)C[C@H]1CC[C@@H]2[C@H](COc3ccc(NC(=O)c4ccc(C(F)(F)F)cc4)cc3C(=O)N2C)O1 do in these assays?
Tgondii IFNg: inactive

What do the screens show for `Cc1ccc2c(Br)cc(Br)c(OC(=O)c3ccccc3)c2n1`?
Tgondii IFNg: -85.1

What do the screens show for `CO[C@@H]1CN(C)C(=O)c2cc(NC(=O)c3cnccn3)ccc2OC[C@H](C)NC[C@@H]1C`?
Tgondii IFNg: inactive

What do the screens show for `COc1ccc(C#Cc2ccc([C@H]3[C@@H](CO)N4C(=O)CN(C(=O)NC(C)C)C[C@@H]34)cc2)cc1`?
Tgondii IFNg: inactive

How did O=S(=O)(NCc1ccc(-c2cccs2)cc1)c1ccc2c(c1)OCCCO2 do in these assays?
Tgondii IFNg: inactive

How did CSc1ccc(-c2noc(-c3c(O)c4cc(C)ccc4[nH]c3=O)n2)cc1 do in these assays?
Tgondii IFNg: inactive

What do the screens show for `COc1cc(COc2ccc3c(C)c(Cc4ccccc4)c(=O)oc3c2)cc(OC)c1OC`?
Tgondii IFNg: inactive

What do the screens show for `COc1cccc(CNC(=O)Cn2ncc3c(N4CCCCC4)ncnc32)c1`?
Tgondii IFNg: inactive

How did O=S(=O)(NCCN1CCOCC1)c1cccc(C(F)(F)F)c1 do in these assays?
Tgondii IFNg: inactive

Results for CO[C@H]1CN(C)C(=O)c2ccc(NC(=O)c3ccno3)cc2OC[C@H](C)N(S(C)(=O)=O)C[C@@H]1C ?
Tgondii IFNg: inactive

What do the screens show for `O=C(CSc1ncn(-c2ccccc2)n1)Nc1cccc2ccccc12`?
Tgondii IFNg: inactive

Results for CCN1c2cc(C)ccc2-n2cccc2C12CCN(C(=O)Nc1ccccc1)CC2 ?
Tgondii IFNg: inactive

What do the screens show for `CCc1c(C)sc2c1CCN(Cc1nc(-c3cccc(Cl)c3)oc1C)C2c1ccccc1` (stereo not drawn)?
Tgondii IFNg: inactive

Results for Cc1nc(N)sc1-c1ccnc(Nc2ccc(N3CCOCC3)cc2)n1 ?
Tgondii IFNg: -79.4

Results for Cc1cc(Cl)ccc1NC(=O)Cn1ncc2c(N3CCCCCC3)ncnc21 ?
Tgondii IFNg: inactive

How did O=C(CSc1ccccn1)c1ccc(OCc2ccc(F)cc2)cc1 do in these assays?
Tgondii IFNg: inactive

How did Cc1ccccc1Cn1c(Cc2ccccc2F)n[nH]c1=O do in these assays?
Tgondii IFNg: inactive

Results for COCCN1CCCC12CCN(c1ccccc1F)CC2 ?
Tgondii IFNg: inactive

Results for COc1cc2c(cc1OC)CN(Cc1c(C(C)C)[nH]c3ncccc13)CC2 ?
Tgondii IFNg: inactive

How did COc1ccc(C#Cc2ccc([C@H]3[C@H]4CN(C(=O)NC(C)C)CC(=O)N4[C@H]3CO)cc2)cc1 do in these assays?
Tgondii IFNg: inactive

How did Cc1nc(N2CCOCC2)c2sc(=S)n(-c3ccccc3)c2n1 do in these assays?
Tgondii IFNg: inactive

How did CN(Cc1nc2ccccc2[nH]1)C(=O)CCNC(=O)c1ccc(F)cc1 do in these assays?
Tgondii IFNg: inactive

Results for COc1ccc2c3c([nH]c2c1)[C@H](CO)N(C(=O)C1CCCCC1)CC31CN(S(C)(=O)=O)C1 ?
Tgondii IFNg: inactive

How did O=C(Nc1ccccc1)c1cc2n(n1)CCN(C(=O)c1csnn1)C2 do in these assays?
Tgondii IFNg: inactive

What do the screens show for `Cc1nc(CCNC(=O)C2CC(=O)N(CC(C)C)C2)nc2c1CCC2` (stereo not drawn)?
Tgondii IFNg: inactive

How did COC(=O)c1cc(C)nc2c1c(=O)n(CC(=O)c1c(C)n(C)c3ccccc13)c(=O)n2C do in these assays?
Tgondii IFNg: inactive

How did Cc1cccc(N2CCN(C(=O)c3ccc(-c4csc(C5CC5)n4)cc3)CC2)c1C do in these assays?
Tgondii IFNg: inactive

Results for CCOc1ccc(-c2nc3c(s2)CN(S(=O)(=O)c2cc(C)cc(C)c2)CC3)cc1 ?
Tgondii IFNg: -95

What do the screens show for `CC(=O)NCCC1CN(Cc2nc3c(s2)CCCC3)CCO1` (stereo not drawn)?
Tgondii IFNg: inactive

What do the screens show for `Cc1cc(C)c(S(=O)(=O)N2CCc3nc(-c4ccccc4)sc3C2)cc1C`?
Tgondii IFNg: -89

Results for CCN1c2cc(C)ccc2-n2cccc2C12CCN(C(=O)Nc1ccc(C)cc1Cl)CC2 ?
Tgondii IFNg: inactive

What do the screens show for `CCN1c2cc(C)ccc2-n2cccc2C12CCN(C(=O)Nc1ccc(C)cc1)CC2`?
Tgondii IFNg: -74.9

What do the screens show for `CCc1ccc(NC(=O)Cn2c(=O)cc(C(=O)N3CCC(C)CC3)c3ccccc32)cc1`?
Tgondii IFNg: inactive

How did CCOc1ccc(-c2nc(Cn3nnc(C(=O)Nc4ccccc4C)c3C)c(C)o2)cc1 do in these assays?
Tgondii IFNg: inactive

What do the screens show for `Cc1ccc(C(C)NC(=O)Cn2ncc3c(N4CCCC4)ncnc32)cc1` (stereo not drawn)?
Tgondii IFNg: inactive

How did COc1cccc2c1C(=O)c1c(O)c3c(c(O)c1C2=O)C[C@@](O)(C(=O)CO)C[C@@H]3O[C@H]1C[C@H](N)[C@H](O)[C@H](C)O1 do in these assays?
Tgondii IFNg: -78

How did CCCN1C(=O)CCc2cc(NC(=O)c3ccc(Cl)s3)ccc21 do in these assays?
Tgondii IFNg: -89.7

What do the screens show for `CC(=O)[C@@]1(O)CC[C@H]2[C@@H]3CCC4=CC(=O)CC[C@]4(C)[C@H]3CC[C@@]21C`?
Tgondii IFNg: inactive

What do the screens show for `CC1CCN(c2ncnc3c2cnn3CC(=O)Nc2cccc(Cl)c2)CC1`?
Tgondii IFNg: -86.8

How did COc1cc2c(c(OC)c1OC)C(=O)CC2 do in these assays?
Tgondii IFNg: inactive

What do the screens show for `CSCCNC(=O)Nc1ccc(Cl)cc1`?
Tgondii IFNg: inactive
